# High-throughput results (PubChem BioAssay)
# D1 antagonist: antagonists of human D1 dopamine receptor | HEK293 TREx D1 cells, calcium flux, dopamine EC80; active compounds read low | activity change, negative = inhibition, % at 10 µM | actives 3.2% (n = 360,000) | AID 504652; in the data active means activity change below about -30%; further: on the % scale 0 is the no-effect control and ±100 the full control effect
#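 Kinetic fluorescence of a calcium dye serves as the read-out. D1-expressing Hek293 Trex cells, induced overnight at 30 C, are exposed to compound for 180 s before an EC80 dopamine addition, then read 180 s further.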
# D1 agonist: activates the human D1 dopamine receptor | P21728 | HEK293 T-REx D1 cells, calcium flux, agonist mode | activation, % at 2 µM | actives 1% (n = 360,000); further: 0% is about no effect
#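 Inducible HEK293 T-REx D1 cells, force-coupled to calcium signalling, were plated at 4000 cells/well with tetracycline and held overnight at 30 C. After no-wash calcium dye loading, compound-evoked calcium rise over 180 s flagged agonists.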
# Epigenetic reg: regulators of epigenetic silencing causing reporter derepression in mouse cells; murine LDR cells, GFP reporter derepression, 30 h; Potency, µM (titrated, usually from 53.9 µM), for inactives: top-dose GFP activation, usual class: activators; actives 0.2% (n = 280,000); AID 1865; active means well fitted activation curve with a large enough effect; inconclusive means small, poorly fitted or top-dose-only effect; further: potency means the concentration at half of the fitted maximal effect; % of control where 0% means no effect; nearly all actives have a fitted effect of over 60% in size
#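 In this reporter-derepression format, murine cells bearing a silenced integrated CMV-GFP locus incubate with test compound (30 h, 37 C), then are washed and imaged; fluorescent objects of 20–120 um count as induced cells.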
# TRHR agonist: TRH receptor (human) agonism; actives 0.18% (n = 360,000); TRHR cells, calcium flux fluo-8, FDSS agonist mode; AID 493084; activation, % at 2 µM; P34981; further: 0% is about no effect
# Target sequence (P34981 whole entry, looked up): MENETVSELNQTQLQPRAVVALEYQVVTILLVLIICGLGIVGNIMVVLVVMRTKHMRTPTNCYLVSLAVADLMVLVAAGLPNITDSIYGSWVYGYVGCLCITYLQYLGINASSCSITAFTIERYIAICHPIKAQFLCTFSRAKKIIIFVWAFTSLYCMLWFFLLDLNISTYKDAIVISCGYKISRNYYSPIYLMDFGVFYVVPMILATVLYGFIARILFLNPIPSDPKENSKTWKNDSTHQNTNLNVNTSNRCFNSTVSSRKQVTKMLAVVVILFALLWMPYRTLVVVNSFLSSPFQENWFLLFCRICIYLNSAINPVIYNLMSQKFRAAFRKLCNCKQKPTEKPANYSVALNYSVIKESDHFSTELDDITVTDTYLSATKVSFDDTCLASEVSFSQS
#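 Read-out: compound-evoked intracellular calcium rise in TRHR cells, fluo-8 dye, kinetic FDSS fluorescence at 1 s/cycle following a 10-cycle baseline. Cells cultured overnight before dye loading (30 min–1.5 h, RT).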
# D1 potentiator: enhances dopamine response at the human D1 receptor. P21728. HEK293 TREx D1 cells, calcium flux, dopamine EC20 potentiation. potentiation, % at 10 µM. actives 0.036% (n = 360,000). AID 504651; in the data active means potentiation above about 30%; further: 0% is about no effect
# TRHR PAM: TRH receptor (human) allosteric enhancement; P34981; TRHR cells, fluo-8 calcium fluorescence, EC20 TRH enhancement; enhancement, % at 2 µM; actives 0.66% (n = 360,000); in the data active means enhancement above about 30%; further: 0% is about no effect
#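 TRHR-expressing cells loaded with fluo-8 calcium dye were read kinetically (ex 480/em 530) during compound addition, then stimulated with an EC20 of TRH (10 nM final). Enhancement of the Gq-mediated intracellular calcium response was scored.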
# * hit, by the source's call; ? = inconclusive; / = not tested or not shown; [ ] = remark or other dose. In the library only some 4.6% were active in any assay of this set; here they are far more common. Unless noted, no stated cut-off is given here; in the data, active means activation above about 30%; inactive means the rest.
SMILES,D1 antagonist,D1 agonist,Epigenetic reg,TRHR agonist,D1 potentiator,TRHR PAM
CC(=O)Cc1nsc(NC(=O)c2ccc(-c3cc(C(F)(F)F)ccc3Cl)o2)n1,-33*,2,0%,0,-4,0
COc1ccc(CCC(=O)NCCc2ccc(OC)c(OC)c2)cc1,-7,4,/,-1,-10,8
CC1=CC(C)(C)N(C(=O)c2ccccc2)c2ccc(C)cc21,-13,57*,-1%,8,-2,-3
COc1ccc(Cl)cc1NC(=O)Cn1ncc2c3ccccc3n(Cc3ccccc3)c2c1=O,-8,0,11%,-2,-2,2
Cn1c(Cc2ccc3c(c2)OCO3)nnc1SCC(=O)NC1CCCC1,-33*,1,-2%,-1,-11,-5
CCOC(=O)c1c(C)[nH]c(C)c1S(=O)(=O)N1CCC(C(=O)N2CCN(c3cccc(C)c3C)CC2)CC1,8,5,0%,-1,-2,-2
CCOc1ccc(-c2nn(CC(=O)NC3CCCCC3)c3c2cnc2ccc(C)cc23)cc1,12,3,9%,1,-2,7
Cc1nc2ccccc2n1S(=O)(=O)c1ccc(Br)cc1,-44*,4,-1%,-1,-11,-2
Cc1cc(C)cc(OCC(=O)OCCN2C(=O)c3ccccc3C2=O)c1,-7,3,1%,0,14,39*
CCN1C(=O)[C@H]2[C@H]3[C@H](O)[C@H](O)C/C(=N/OC[C@@H](O)COCc4ccco4)[C@@H]3CC[C@@H]2C1=O,/,/,0%[10.1 µM],/,/,/
O=C(COC(=O)Cc1ccc(Cl)cc1)NCc1ccc2c(c1)OCO2,-4,10,/,0,-7,-12
O=C(Cc1ccccc1)NCCN1CCCC1,-39*,4,0%,0,-11,0
COC(=O)c1cccc(NC2CC(=O)N(c3ccc(OC)c(OC)c3)C2=O)c1 (centres undefined),-33*,1,-2%,0,9,3
COc1ccccc1NC(=O)CCn1c(=S)oc2ccccc21,4,2,/,-1,-8,19
O=c1c(Oc2ccccc2Br)c(C(F)(F)F)oc2c(CN3CCCC3)c(O)ccc12,15,0,-1%,1,8,32*
Cc1ccc(CSc2nc(N)cc(N)n2)cc1,-8,1,/,0,0,20
COc1ccc(-c2nc(NC(=O)Cn3cnnn3)sc2C)cc1,-9,1,-3%,1,-7,-9
CC1Sc2ccc(S(=O)(=O)N3CCC(C(=O)NCC(C)c4ccccc4)CC3)cc2NC1=O (centres undefined),-76*,2,/,0,-22,-8
O=C(NC1=NCCS1)c1cc(-c2ccccc2)nn1-c1ccccc1,-47*,4,1%,0,0,1
COc1ccc(CCn2cc(C#N)c(=O)[nH]c2=O)cc1OC,20,0,-4%,1,-3,38*
Cc1ccc(C)c(S(=O)(=O)NCC(c2ccco2)S(=O)(=O)c2ccc(F)cc2)c1 (centres undefined),/,22,3%,0,-3,3
CCOC(=O)c1c(C)[nH]c(C)c1S(=O)(=O)NCC(=O)Nc1ccc(CC)cc1,-35*,6,-1%,0,-6,11
COc1ccc(CCNC(=O)Cn2c(=O)n(-c3cc(OC)c(OC)c(OC)c3)c(=O)c3ccccc32)cc1OC,1,1,-2%,0,0,4
Cc1ccc(S(=O)(=O)N(C)C)cc1NC(=O)COC(=O)c1ccc(Cl)cc1,-4,10,3%,0,-6,-3
CCn1c(SCC(=O)Nc2ccc(F)cc2)nnc1C1CC1,-6,1,/,-1,-5,41*
SMILES,D1 antagonist,D1 agonist,Epigenetic reg,TRHR agonist,D1 potentiator,TRHR PAM
COc1ccc(NC(=S)N2CCN(Cc3ccccc3)CC2)cc1,2,9,0%,0,-6,33*
C=CCn1c(SCC(=O)NC2CC2)nnc1-c1ccccn1,8,4,/,0,-4,-3
CC(C)Cn1c(=O)c2ccccc2n2c(CCC(=O)NC(C)c3ccccc3)nnc12 (centres undefined),8,-1,1%,0,-3,-2
CCCc1c(C)nc(N2CCN(c3ccc(F)cc3)CC2)[nH]c1=O,-30*,13,/,0,-1,-4
CCOc1cc(CNc2ccc(O)cc2)ccc1OCc1ccc(Cl)cc1,-30*,2,3%,0,-7,8
CCC(CC)C(=O)Nc1nc2c(s1)CC(C)CC2 (centres undefined),-20,33*,2%,2,-1,1
Cc1cc(C(=O)O)ccc1-c1ccc(/C=C2\SC(=O)N(CC(=O)Nc3ccc4c(c3)OCO4)C2=O)o1,-15,43*,/,14,-3,-5
CCOC(=O)c1noc2nc(C)n(CC(=O)NC(C)CC)c(=O)c12 (centres undefined),-4,1,-2%,0,1,34*
CC1(C)CC(=O)c2sc(NS(=O)(=O)c3ccccc3)nc2C1,-38*,-1,3%,0,5,21
O=C(O)C(=O)/C(=C\c1cccc2ccccc12)c1ccc2ccccc2n1,3,31*,0%,3,-3,-2
O=C(Nc1nnc(S(=O)(=O)N2CCCC2)s1)c1cccc([N+](=O)[O-])c1,-1,3,/,0,5,2
Cc1ccc(-c2nnn(CC(=O)NC3CCN(Cc4ccccc4)CC3)n2)cc1,-9,31*,-1%,-1,-6,-10
COC(=O)c1ccc(CN2C(=O)c3ccccc3C2=O)cc1,4,1,/,-1,2,-7
Cc1ccc(NC(=O)CSc2ccc(C(N)=O)cc2[N+](=O)[O-])cc1C,/,-2,1%,0,1,-4
Cc1ccc(OCCOCCn2ccnc2)c(Br)c1,-55*,31*,-2%,-1,-8,16
C/C=C1\C(=O)CC2C3CCC4=CC(=O)CC[C@]4(C)C3CC[C@]12C (some centres undefined),/,/,-1%,/,/,/
O=C(C1CC(=O)N(C2CCCCC2)C1)N1CCN(c2cccc(C(F)(F)F)c2)CC1 (centres undefined),-6,5,/,0,-3,-5
COc1ccc(Cn2c(O)c(C=Nc3ccc(OC)cc3)c3ccccc3c2=O)cc1,5,2,1%,1,2,-4
Cc1ccc(C)c(NC(=O)c2cc(-c3cc(C)c(C)cc3O)n[nH]2)c1,0,6,/,4,-2,5
COc1cccc([C@@H]2Oc3ccc(Br)cc3C(=O)[C@H]2OC(=O)Nc2ccc(OC(F)F)cc2)c1,/,/,0%,/,/,/
O=[S+]([O-])(c1ccc2c(c1)OCCO2)N1CCN([S+](=O)([O-])c2c(O)cc(F)cc2F)CC1,-48*,-1,/,2,-10,-6
NC(=O)Cn1c(=O)n(CCCCCC(=O)NCc2ccccc2)c(=O)c2sccc21,-39*,1,-1%,1,-2,-3
